Screens from PubChem BioAssay.
KB-3-1 tox: KB-3-1 parental cell cytotoxicity; KB-3-1 viability, CellTiter-Glo ATP luminescence, 72 h; Potency, µM (highest dose often 46.1 µM), hits mostly cytotoxic; 1.4% of 400,000 active; AID 1347075; note: % is set by controls: 0 for no effect and ±100 for the full control effect; nearly all actives have a fitted effect of over 60% in size
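Parental KB-3-1 adenocarcinoma cells in phenol-red-free DMEM with 10% FBS were pin-treated with compounds at several concentrations, incubated 72 h at 37 °C, and viability read by CellTiter-Glo luminescence; concentration-effect curves were fitted after normalization.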
KB-V1 MDR tox: kills drug-selected multidrug resistant KB-V1 cells. 3.4% of 400,000 active. Potency, µM (doses to about 46.1 µM), most hits filed as cytotoxic. KB-V1 MDR cells viability, CellTiter-Glo, 72 h; note: % is set by controls: 0 for no effect and ±100 for the full control effect; nearly all actives have a fitted effect of over 60% in size
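Cells of the MDR subline KB-V1 are plated, dosed with compound at multiple concentrations, and incubated 72 h at 37 degrees C; CellTiter-Glo is then added and luminescence read after 10 min.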
MCF10A rerep: induces DNA re-replication in MCF 10a normal breast cells. MCF 10A DNA re-replication, Hoechst nuclear intensity, 48 h. Potency, µM (doses to about 46.1 µM), for the others: at the highest dose activity, positive = re-replication, actives largely listed as activators. 2.9% of 350,000 active; note: % of control where 0% means no effect; nearly all actives have a fitted effect of over 50% in size
SW480 rereplic: inducers of DNA re-replication in SW480 colon cancer cells; SW480 DNA re-replication, Hoechst DNA content imaging, 48 h; Potency, µM (titrated, usually from 46.1 µM), inactives show at the highest dose re-replication activation, usual class: activators; 1.8% of 340,000 active; AID 624297; note: % of control where 0% means no effect; nearly all actives have a fitted effect of over 55% in size
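Hoechst fluorescence of nuclei (405 nm excitation, 500-530 nm emission) measured by plate-scanning imager after 48 hr compound exposure at 37 C; re-replication scored as increased number of nuclei with elevated intensity.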
ELG1 DNA repair: blocks ELG1-dependent DNA repair in HEK293T cells | HEK293T ELG1-luciferase reporter, luminescence, 16 h; DNA damage induced by 5-fluorouridine | Potency, µM (top dose mostly 46.1 µM), for inactives: top-dose activity change, negative = inhibition, usual class: inhibitors | 2.3% of 330,000 active | AID 504467; note: % is set by controls: 0 for no effect and ±100 for the full control effect; nearly all actives have a fitted effect of over 55% in size
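Quantitative HTS, concentration-response format. 2,000 cells/well co-treated with 5-fluorouridine and compound, 16 hr in 5% CO2 at 37 °C; ONE-Glo luminescence read after 30 min.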
An asterisk follows results filed as active; i = inactive; ? = inconclusive; nt = no result shown; [ ] = another dose, or the depositor's remark. Rows were chosen to be rich in hits. Some 8.2% of all compounds tested hit in one or more screens of this group. Calls come from the whole dose curve; as a rule, active = well fitted curve in the direction sought with a large enough effect; inconclusive = small, poorly fitted or top-dose-only effect, or another doubt; inactive = no such curve, though single readings can be large; an effect the other way counts as inactive or inconclusive. Potency is the fitted concentration of half-maximal effect.

SMILES | KB-3-1 tox | KB-V1 MDR tox | MCF10A rerep | SW480 rereplic | ELG1 DNA repair
O=C(OCc1ccccc1)c1ccc(NCc2cc(O)ccc2O)cc1 | 3.66µM* | 2.59µM* | ? | ? | nt
COc1ccc(NC(=O)CCN(c2ccc(OC)cc2)S(=O)(=O)c2ccc(C)c(C)c2)cc1 | i | 8.2µM* | 8.6% | 7.7% | nt
C[C@@H](NC(=O)[C@@H]1CCCN1C(=O)[C@@H]1CCCN1C(=O)c1cccc(Cl)c1)c1ccccc1 | i | i | nt | nt | nt
CNC(=O)c1ccsc1NC(=O)C1CCN(S(=O)(=O)c2ccc(Cl)s2)CC1 | ? | i | ? | ? | 18.3µM*
Cc1cc(-c2cc(C)c(N)cc2C)c(C)cc1N | i | i | 126.7% | 18.4µM* | nt
c1ccc(N2CCN(c3c4c(nc5ncnn35)CCC4)CC2)cc1 | i | 2.91µM* | 2.2% | -11.5% | -26.8%
CCNC(=O)C1(C)CCN(C(=O)c2cc(F)ccc2C)C1 (stereo unspecified) | i | i | nt | nt | nt
O=C(CCNS(=O)(=O)c1ccccc1Cl)N1CCN(c2ccccn2)CC1 | ? | 16.4µM* | 4.8% | -1.7% | 0.5%
COc1cccc(/C=C2\SC(=S)N(CCC(=O)N3CCCCC3CCO)C2=O)c1 (stereo unspecified) | ? | ? | 23.1µM* | 18.4µM* | -3.7%
O=C(Nc1ccc2nc3n(c(=O)c2c1)CCCC3)c1cccc(F)c1 | i | i | -3.9% | -7.6% | ?
N#Cc1ccccc1NC(=O)COC(=O)/C=C/c1cn(-c2ccccc2)nc1-c1ccc(Cl)cc1 | 23.1µM* | i | -5.0% | 0.7% | -0.3%
Cc1ccc(-n2cnc3cc(NCc4cccs4)ccc32)cc1 | i | ? | 13.0% | 6.8% | ?
O=C(CSc1nc2ccccc2[nH]1)N1c2ccccc2Sc2ccccc21 | i | 11.6µM* | -2.0% | 9.0% | 2.8%
COc1ccc(CNC(=O)Cn2c(=O)oc3ccccc32)cc1OC | i | i | -1.7% | -4.3%[9.22 µM] | 6.4%
Cc1ccc(S(=O)(=O)/N=C2\C=C(Nc3cccc(C(=O)O)c3)C(=O)c3ccccc32)cc1 | 23.1µM* | i | ? | ? | 23.1µM*
CC(C)(C)[C@H]1COC(=O)[C@@H](Cc2ccc(F)cc2)CC/C=C/C[C@@H](CC(=O)N[C@H](CO)Cc2ccccc2)C(=O)N1 | i | i | 10.4% | 19.5% | -11.6%
Cc1ccc(N(C)S(=O)(=O)c2ccc(-c3cc(C)no3)s2)cc1 | i | ? | 9.2µM* | ? | -23.1%
O=C(CN1C(=O)/C(=C\c2cccc(Cl)c2)Sc2ccccc21)NCCCN1CCOCC1 | i | i | 20.6µM* | ? | 0.0%
CN(CC(=O)Nc1cccc(F)c1)CC(=O)NC(c1ccccc1)c1ccccc1 | i | i | 15.2% | 7.9% | -19.6%
CCC(C)Sc1cccc(-c2nc3ccc(C)cn3c2NC2CCCCC2)c1 (stereo unspecified) | i | ? | ? | -27.6%[9.22 µM] | ?
CCCCCc1c(C)nc(N2CCc3ccccc32)[nH]c1=O | ? | 3.26µM* | -3.9% | ? | -14.4%
Cc1sc2ncnc(N3CCC(C(=O)N(C)CC(=O)Nc4ccccc4Br)CC3)c2c1C | i | ? | ? | 1.1% | ?
C=C(C)Cn1c2ccc(NC(=O)NCc3ccc(F)cc3)cc2c(=O)n1C | i | i | nt | nt | nt
Cc1ccc(-c2c3c(nc4sc(C(N)=O)c(N)c24)CCC3)cc1 | i | ? | 11.6µM* | 24.2% | ?
COC(=O)/C=C/c1ccccc1S(=O)(=O)NC(C)C | i | i | nt | nt | nt
SMILES | KB-3-1 tox | KB-V1 MDR tox | MCF10A rerep | SW480 rereplic | ELG1 DNA repair
CCn1c(SCC(=O)Nc2ccc3c(c2)OCCO3)nnc1-c1ccccn1 | i | i | -3.8% | -7.8% | 1.0%
CCC(C)(C)NC(=O)C(c1ccc(OC)cc1)N(C(=O)CCC(=O)Nc1cc(C)on1)c1ccc(F)cc1 (stereo unspecified) | i | i | 13.2% | -0.7% | -17.5%
Cc1nn(-c2ccccc2)c(C)c1NC(=O)COc1ccc2ccccc2c1 | ? | 14.6µM* | ? | 0.6% | ?
O=C(Nc1nnc(C2CCCCC2)s1)C1CCN(C(=O)c2ccco2)CC1 | ? | i | nt | nt | nt
CC(C)CCNC(=O)C(=O)Nc1ccc2c(c1)N(S(=O)(=O)c1cccs1)CCC2 | 5.8µM* | ? | ? | ? | ?
O=C(O)CC(SCC(=O)Nc1ccc(Cl)c(S(=O)(=O)N2CCOCC2)c1)C(=O)O (stereo unspecified) | i | i | -0.8% | -14.1% | ?
O=C(NCc1ccccc1)C1c2ccccc2OCC(=O)N1Cc1ccccc1 (stereo unspecified) | ? | i | nt | nt | nt
COc1cccc(CNC(=O)c2cccc(S(=O)(=O)N3CCN(Cc4ccccc4)CC3)c2)c1 | i | 14.6µM* | 5.9% | -2.9% | nt
COc1cccc(CNC(=O)C2CCN(S(=O)(=O)c3ccccc3)CC2)c1 | i | 20.6µM* | 2.3% | 1.2% | -12.6%
COc1ccccc1N1CCN(C(=O)CSc2nnc3n2C(C)(C)Cc2ccccc2-3)CC1 | i | i | 24.2% | -5.4% | 9.2µM*
CCn1nnc(-c2ccccc2NC(=O)c2cc(OC)cc(OC)c2)n1 | i | i | 18.6% | 17.2% | ?
CC(C)Oc1cccc(-c2cc(C(=O)N3CCN(S(C)(=O)=O)CC3)c3ccccc3n2)c1 | i | i | ? | 20.1% | ?
CCc1noc(C)c1C(=O)N1CC(C)SC1=Nc1ccc(Cl)cc1 (stereo unspecified) | i | 16.4µM* | 7.8% | 1.0% | 12.4%
CC(C)(C(=O)N1CCC1(C)C(=O)NS(=O)(=O)c1cccc(Cl)c1)c1ccccc1 (stereo unspecified) | i | i | nt | nt | nt
COc1cc(/C=C/c2ccc3cccc(OC)c3n2)c(O)c([N+](=O)[O-])c1 | ? | i | 3.6% | -1.0% | 1.3%
COc1ccccc1CCNC(=O)c1c(N)[nH]c(C(=O)c2ccccc2)c1-c1ccc(Br)cc1 | ? | 14.6µM* | nt | nt | nt
Cn1ncc2c1NC(c1ccc(F)cc1)SCC2=O (stereo unspecified) | ? | i | nt | nt | nt
O=C(CN1C(=O)S/C(=C\c2ccccc2Cl)C1=O)NCCCn1ccnc1 | i | i | -7.2% | -8.7% | ?
Cc1cccc(CN2CCN(CC(=O)NCc3ccc(Cl)cc3)C2=O)c1 | i | i | nt | nt | nt
CCCS(=O)(=O)c1c(S(=O)(=O)CCC)c2cc(-c3ccncc3)ccn2c1C(=O)OC | i | i | 23.1µM* | 18.4µM* | ?
Cc1c(C(=O)N2CCOCC2)sc2ncnc(N3CCc4ccccc4C3)c12 | i | i | 0.2% | 4.1% | 12.4%
CN1C/C(=C/c2cccnc2)C(=O)/C(=C/c2cccnc2)C1 | ? | 14.6µM* | 14.6µM* | ? | ?
CCCCCc1ccc(S(=O)(=O)NCCc2ccncc2)cc1 | ? | 3.26µM* | 15.8% | -5.9% | ?
